FAS-TE inh: FAS thioesterase (human) inhibition | P49327 | recombinant FAS-TE, OMFH fluorogenic substrate, fluorescence endpoint | inhibition, % at 15 µM | 0.67% of 360,000 active;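 active = compounds whose normalised, plate-corrected inhibition of enzyme fluorescence in the single-dose primary screen is 50% or more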;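 note: 0% = DMSO with enzyme and 100% = substrate without enzyme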
ADAM17 inh: ADAM17 inhibition, QFRET primary screen; P78536; recombinant ADAM17, EDANS/DABCYL FRET peptide cleavage; inhibition, % at 6.95 µM; 0.83% of 370,000 active;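 active = inhibition above the mean of compounds lying between control limits plus 3 SD, set per campaign, cut at about 8.5% in these data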;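 note: 0% = DMSO-only wells as the low control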
ADAM10 inh: inhibitors of human ADAM10. AID 720582. recombinant ADAM10, EDANS/DABCYL FRET peptide cleavage, 3 h. 0.62% of 370,000 active. inhibition, % at 7 µM;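 active = inhibition above a per-campaign cutoff equal to the mean of compounds falling between control-based bounds plus 3 SD, cut at about 20% in these data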;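 note: 0% = DMSO wells while the 100% control is not disclosed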
Target sequence (O14672 214-748 limits assumed): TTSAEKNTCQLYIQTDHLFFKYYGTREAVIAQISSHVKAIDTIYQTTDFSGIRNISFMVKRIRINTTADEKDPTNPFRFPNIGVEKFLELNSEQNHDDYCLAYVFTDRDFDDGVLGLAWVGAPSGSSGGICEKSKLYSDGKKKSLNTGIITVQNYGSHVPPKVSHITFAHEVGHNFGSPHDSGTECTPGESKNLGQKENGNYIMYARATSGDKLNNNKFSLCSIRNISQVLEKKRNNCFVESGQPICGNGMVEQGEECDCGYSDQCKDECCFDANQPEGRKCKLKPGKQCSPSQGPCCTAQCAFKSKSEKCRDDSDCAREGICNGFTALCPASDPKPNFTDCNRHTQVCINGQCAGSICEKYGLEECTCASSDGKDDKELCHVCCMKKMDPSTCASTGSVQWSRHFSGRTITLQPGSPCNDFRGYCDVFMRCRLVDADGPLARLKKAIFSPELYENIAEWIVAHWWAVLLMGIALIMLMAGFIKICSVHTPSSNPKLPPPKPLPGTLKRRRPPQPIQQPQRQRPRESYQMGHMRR
KLK7 zymogen act: proKLK7 (human) activation, primary screen. P49862. purified proKLK7, EDANS-DABCYL substrate fluorescence; 100% is mature enzyme control, 0% vehicle. activation, % at 7 µM. 0.9% of 370,000 active. AID 652039;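 active = activation above the mean of all tested compounds plus 3 SD, computed per campaign excluding outliers beyond control limits, cut at about 13% in these data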
NR3A LBD binder: modulates the human NR3A ligand-binding domain. NR3A LBD differential scanning fluorimetry, Tm shift; 0% = protein alone, 100% = glycine-bound protein. Tm shift relative to glycine control, % at 25 µM. 2.5% of 340,000 active. AID 1259313;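 active = melting temperature shift of at least 10% of the positive control shift, at one fixed dose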
The depositor's hits bear a star; · = not tested or not shown. A selection: hits, their analogues and other compounds. The true share with any hit is near 4.6%.

SMILES	FAS-TE inh	ADAM17 inh	ADAM10 inh	KLK7 zymogen act	NR3A LBD binder
O=C1Nc2c(Cl)cc(Cl)cc2C12Nc1ccccc1S2 (stereo unspecified)	·	-37	-86	-33	·
Cc1c(CC(=O)O)c(=O)oc2c(C)c(OCc3ccccc3)ccc12	-2	-57	-151	0	-2
CCOc1ccc(/C=C/C2=Cc3c(sc(NC(=O)CSc4n[nH]c(N)n4)c3C#N)C(C)(C)C2)cc1	-20	-8	-20	0	14*
CCCOc1ccc(CNC(=S)N/N=C/c2ccc([N+](=O)[O-])cc2)cc1	27	0	5	-1	11*
COc1ccc(N2CCN(C(=O)CCC(=O)N3CCOc4ccc(C)cc43)CC2)cc1	0	0	-9	0	-11
S=C(Nc1ccc(OCc2ccccc2)cc1)Nc1cccc(Cl)c1Cl	21	1	-1	-1	12*
Cc1ccc(N=Nc2c(N)nn3c(N)c(C#N)c(C)nc23)cc1	3	-1	6	0	26*
O=S(=O)(NCc1ccc(Cl)cc1)c1ccc(Br)cc1C1CC[C@@H](O)C1 (stereo partly specified)	·	8	7	-1	·
CCOC(=O)c1ccc(NC(=O)Nc2ccc3c4c(cccc24)C(=O)N3CC)cc1	-17	-1	6	0	17*
CCCCC(=O)N1CCN(C(=O)c2ccc3c(c2)nc(C)n3C2CCCC2)CC1	·	6	9	0	·
COC(=O)C1=C(C)N(Cc2ccccc2C(F)(F)F)C(=NCc2ccc(OC)cc2)NC1c1cccc(Cl)c1 (stereo unspecified)	·	-2	-4	0	·
O=C(Nc1cccc(Cl)c1)c1ccc(F)c(S(=O)(=O)NCc2cccs2)c1	17	6	14	1	13*
O=C(CCNS(=O)(=O)c1ccccc1C(F)(F)F)N1CCCCCCC1	-1	0	-8	-1	2
Cc1c(Cc2ccccc2)c(=O)oc2c(O)c(O)ccc12	15	-31	-82	-5	10*
C=CCN=C1NC(c2ccc(F)cc2)C(C(=O)OC)=C(C)N1C (stereo unspecified)	·	-4	-2	0	·
NS(=O)(=O)c1ccc(NC(=S)Nc2ccc(OCc3ccccc3)cc2)cc1	-2	-2	0	0	12*
CC1(c2ccc(Cl)cc2)NC(=O)N(CC(=O)N2CCCC2)C1=O (stereo unspecified)	-7	-6	-5	0	11*
O=C1CCC[C@H]2C[C@H](NCc3cccnc3)CC[C@]23CCCN13	·	-5	-7	·	·
CCCOc1ccc(-c2csc(NC(=O)CN3C(=O)CCC3=O)n2)cc1	-5	-1	5	-1	36*
CC1Cc2ccccc2N1C(=O)CSc1nnc2c(n1)[nH]c1ccccc12 (stereo unspecified)	10	-1	-1	0	22*
CCOC(=O)/C(C#N)=C(C)/C=C1\Sc2ccccc2N1CC	-67	-1	-2	0	-30
CC(=O)C12CCCCC1CC1[C@@H]3CC(C)C4=CC(=O)CC[C@]4(C)C3CC[C@@]12C (stereo partly specified)	26	-4	-1	0	22*
Cc1[nH]n(C(N)=S)c(=O)c1N=Nc1cc(-c2ccc(Br)cc2)[nH]n1	8	-6	0	0	24*
Cc1ccc(S(=O)(=O)N2C[C@@H](C)[C@]3(C2)[C@H](O)[C@H](OC(=O)Nc2c(C)noc2C)C[C@H]2C(=O)N(c4ccccc4)C(=O)[C@H]23)cc1	-6	-2	4	0	·
COc1ccc(NC(=S)Nc2ccc(OCc3ccccc3)cc2)c(OC)c1	7	1	7	0	10*
SMILES	FAS-TE inh	ADAM17 inh	ADAM10 inh	KLK7 zymogen act	NR3A LBD binder
CC(C)NC(=O)N(C)C[C@@H]1OCc2cn(nn2)CCCC(=O)N([C@@H](C)CO)C[C@H]1C	·	0	-5	-1	·
Cc1ccsc1/C=C/C1=Cc2c(sc(NC(=O)CSc3n[nH]c(N)n3)c2C#N)C(C)(C)C1	-17	-5	-7	0	10*
CN(Cc1ccco1)C(=O)CN1C(=O)NC(c2ccccc2)(c2ccccc2)C1=O	-4	-1	-7	0	-3
O=C(Nc1cccc(Cl)c1)NN(c1ccccc1)C1CCS(=O)(=O)C1 (stereo unspecified)	·	-2	-7	1	·
CCN(c1ccccc1)S(=O)(=O)c1cc(C(=O)Nc2cccc(Cl)c2)ccc1F	37	7	13	0	15*
COc1ccc(CN2C(=O)c3ccccc3C(/C=N/OCc3ccc(Cl)cc3)C2=O)cc1 (stereo unspecified)	12	-40	-107	0	11*
CN1NC(=O)c2ccccc2NC1=S	·	-2	-3	0	·
COc1ccc(-c2csc(NC(=O)CSc3ccc(Br)cc3)n2)c(OC)c1	15	3	8	0	12*
FC(F)(F)c1cccc(N2CCN(c3ccc4nnc(-c5ccccc5)n4n3)CC2)c1	30	2	-2	0	22*
CCN(CC)S(=O)(=O)c1cc(C(=O)OCC(=O)Nc2cccc(Br)c2)ccc1F	30	7	9	0	18*
CCC(=O)N1CCN(c2ccccc2NC(=O)c2ccc(-c3cccc([N+](=O)[O-])c3)o2)CC1	51*	-2	-11	0	-6
C=CC[C@@H](CC(=O)N(CCO)Cc1ccccc1)C(=O)N[C@H](COC(=O)[C@@H](CC=C)Cc1ccc(F)cc1)Cc1ccccc1	20	14*	33*	0	1
CCOC(=O)c1ccc(NC(=O)c2nc[nH]c2C(=O)N[C@@H](CC(C)C)C(=O)OC(C)(C)C)cc1	9	4	3	0	-8
C=CC[C@@H](CC(=O)N(CCO)Cc1ccccc1)C(=O)NC[C@@H](OC(=O)[C@@H](CC=C)Cc1ccc(F)cc1)c1ccccc1	15	10.0*	20	0	-1
O=C(OCc1ccccc1)N1Cc2ccnnc2CC1c1ccccc1-c1ccc(C(F)(F)F)cc1 (stereo unspecified)	·	3	1	-1	·
C=CC[C@H](CC(=O)N(CCO)Cc1ccccc1)C(=O)N[C@@H](C)COC(=O)[C@@H](CC=C)Cc1ccc(F)cc1	-2	-1	-4	0	1
COc1ccc(-c2csc(NC(=O)CN3C(=O)CCC3=O)n2)c(OC)c1	-3	-1	-2	0	18*
COc1ccc(CN2C(=O)c3ccccc3C(/C=N\OCc3ccc(F)cc3)C2=O)cc1 (stereo unspecified)	8	-16	-53	1	6
C[C@H](CO)N1C[C@H](C)[C@@H](CN(C)C(=O)Nc2ccc3c(c2)OCCO3)OCc2cn(nn2)CCCC1=O	·	-2	-10	0	·
C=CC[C@@H](CC(=O)N(CCO)Cc1ccccc1)C(=O)N[C@@H](COC(=O)[C@@H](CC=C)Cc1ccc(F)cc1)Cc1ccccc1	19	13*	23*	0	-11
CC(C)[C@H](NS(=O)(=O)c1ccc(F)cc1F)C(=O)N1CCC[C@H]1C(=O)NCc1ccccc1	·	5	1	0	·

Screens from PubChem.
